Some test systems named below: NCI-H226 lung; NCI-H322M lung; HOP-62 NSCLC; NCI-H460 lung; NCI-H522 lung; A549/ATCC NSCLC; 786-0 renal; MALME-3M melanoma; MDA-MB-231 breast; RXF 393 renal; SF-268 CNS; SF-295 CNS; SF-539 CNS; UACC-257 melanoma; M14 melanoma; COLO 205 colon; DU-145 prostate; K-562 leukemia; HCT-15 colon.
Holding throughout (assay): NCI-60 one-dose screen, 48 h (100 = growth as untreated, 0 = no growth, -100 = all killed)
Common to all, as to conditions: 10 µM unless noted

This is part of a sample that, as a whole, favours compounds with a hit. Of some 83,000 tested, about 20% had one in any assay.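 Assay: single dose, 48 h. Readout: percent growth (0 = no net growth; negative = cell death). Active: <10.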 Unmarked numbers belong to inactive results. Active and inactive are the calls of the source.

As to `Cn1cc(-c2csc(-c3cn(C)c4ncccc34)n2)c2cc(F)cnc21`, the growth with NCI-H226 lung was 94.4%; in the assay with NCI-H322M lung, 112%; with HOP-62 NSCLC it was 99.1%; with NCI-H460 lung, 84.1%; with NCI-H522 lung, 22.2%; in the assay with A549/ATCC NSCLC it was 73.6%. The growth is 91% in the assay on 786-0 renal; 80.7% in the assay with MALME-3M melanoma; 62.6% with MDA-MB-231 breast; 82.4% in the assay on RXF 393 renal; 95.4% in the assay with SF-268 CNS; 69.5% in the assay with SF-295 CNS. Moreover, the growth with SF-539 CNS was 101%; in the assay on UACC-257 melanoma, 84.1%; in the assay with M14 melanoma it was 62.8%.
Consider `c1ccc(Nc2nnc(-c3cc(-c4cccnc4)n(-c4ccccc4)n3)s2)cc1`, for which the growth with NCI-H226 lung was 99.8%; with HOP-62 NSCLC, 99.1%; in the assay with NCI-H460 lung it was 80.5%; in the assay with NCI-H522 lung, 71%; with A549/ATCC NSCLC, 74.1%; in the assay with 786-0 renal, 77.1%. In addition, the growth in the assay with COLO 205 colon was 83.3%; in the assay with DU-145 prostate, 94.3%; with K-562 leukemia it was 36.1%; in the assay with MALME-3M melanoma, 83.3%; with MDA-MB-231 breast it was 35.6%; in the assay on RXF 393 renal, 71.8%. Moreover, the growth in the assay on SF-268 CNS is 113%; in the assay with SF-295 CNS it was 40.8%; in the assay with SF-539 CNS, 104%; in the assay with UACC-257 melanoma, 139%; in the assay with HCT-15 colon, 8.1% (active).
As to `Clc1ccc2nc(Cl)c3ccccc3c2c1`, the growth is 71.7% in the assay on NCI-H226 lung; 37.6% with NCI-H322M lung; 58.3% with HOP-62 NSCLC; -1.38% (active) with NCI-H460 lung; 75.7% with NCI-H522 lung; 28.7% in the assay with A549/ATCC NSCLC. Besides, the growth was 46.8% with 786-0 renal; 78.3% with COLO 205 colon; 62.9% with DU-145 prostate; 88% with K-562 leukemia; 67.2% in the assay on MALME-3M melanoma; 74.9% in the assay on MDA-MB-231 breast. Moreover, the growth in the assay on RXF 393 renal was 59.6%; in the assay with SF-268 CNS, 76.3%; in the assay on SF-539 CNS, 63.8%; with UACC-257 melanoma, 93.1%; in the assay with M14 melanoma, 99.9%; in the assay on HCT-15 colon it was 91.4%.
Regarding `Cn1c(=O)c2c(nc(Br)n2CCC(=O)Nc2ccc(F)cc2)n(C)c1=O`, the growth in the assay on NCI-H226 lung is 101%; in the assay with NCI-H322M lung it was 106%; with HOP-62 NSCLC, 92.4%; in the assay on NCI-H460 lung, 109%; in the assay with NCI-H522 lung it was 87.9%; with A549/ATCC NSCLC, 85.2%. The growth in the assay with 786-0 renal is 100%; in the assay with COLO 205 colon, 112%; in the assay on DU-145 prostate, 118%; in the assay on K-562 leukemia, 97.5%; in the assay on MALME-3M melanoma, 105%; with MDA-MB-231 breast, 102%. The growth with RXF 393 renal is 118%; in the assay on SF-268 CNS, 111%; in the assay on SF-295 CNS it was 104%; in the assay with SF-539 CNS, 98.7%; in the assay on M14 melanoma it was 96.3%; with HCT-15 colon, 108%.
In the case of `Cc1nn(-c2ccc(Cl)cc2)c2nc3c(nc12)C(=O)C(=O)c1ccccc1-3`, the growth in the assay with NCI-H226 lung is 65.2%; in the assay with NCI-H322M lung it was 65.1%; in the assay with HOP-62 NSCLC, 72.1%; in the assay on NCI-H460 lung it was 5.27% (active); with NCI-H522 lung it was 79.7%; in the assay with A549/ATCC NSCLC, 18.2%. For the same molecule, the growth with 786-0 renal is 89.5%; with COLO 205 colon it was 54.3%; with DU-145 prostate it was -22% (active); in the assay on MALME-3M melanoma, 36.8%; in the assay with MDA-MB-231 breast, 40.4%; in the assay on RXF 393 renal, 89.6%. Moreover, the growth was 89.3% with SF-268 CNS; 12.1% in the assay with SF-295 CNS; 69.2% in the assay on UACC-257 melanoma; 75.5% in the assay with M14 melanoma; 73.9% in the assay on HCT-15 colon.
In the case of `OC(c1cc(C(F)(F)F)nc2c(C(F)(F)F)cccc12)C1CCCCN1` (configuration not stated), the growth with NCI-H322M lung was 64.8%; in the assay with HOP-62 NSCLC, 74.4%; with NCI-H460 lung, 13.8%; with NCI-H522 lung it was -4.33% (active); in the assay on 786-0 renal, 56.7%; with COLO 205 colon, 29.3%. In addition, the growth is 78.8% in the assay with DU-145 prostate; 14.7% in the assay on K-562 leukemia; 100% with MALME-3M melanoma; 47.1% in the assay with MDA-MB-231 breast; 47.9% in the assay with SF-268 CNS; 88.2% in the assay with SF-295 CNS. Besides, the growth in the assay on SF-539 CNS was 82.8%; in the assay on M14 melanoma it was 76%; in the assay on HCT-15 colon it was 77.5%.
Regarding `Cn1cc(-c2csc(-c3cn(C)c4ncccc34)n2)c2cc(Br)cnc21`, the growth with NCI-H226 lung is 101%; in the assay with NCI-H322M lung, 104%; in the assay on HOP-62 NSCLC it was 100%; with NCI-H460 lung, 95.4%; in the assay with NCI-H522 lung, 98.7%; in the assay with A549/ATCC NSCLC, 87%. Further, the growth in the assay on 786-0 renal is 93.8%; in the assay on MALME-3M melanoma, 107%; with MDA-MB-231 breast, 61.9%; with RXF 393 renal it was 81.2%; in the assay with SF-268 CNS it was 105%; in the assay with SF-295 CNS, 82.1%. Besides, the growth in the assay with SF-539 CNS was 109%; in the assay with UACC-257 melanoma it was 96.2%; in the assay on M14 melanoma, 80.7%; in the assay with HCT-15 colon it was 81.1%.
For `Cc1c(N(C)CS(=O)(=O)O)c(=O)n(-c2ccccc2)n1C`, the growth was 102% in the assay with NCI-H226 lung; 96.9% with NCI-H322M lung; 92.7% in the assay with HOP-62 NSCLC; 121% with NCI-H460 lung; 89.8% with NCI-H522 lung; 97.1% in the assay with A549/ATCC NSCLC. Besides, the growth is 91.5% in the assay on 786-0 renal; 115% in the assay on COLO 205 colon; 112% in the assay with DU-145 prostate; 102% in the assay with K-562 leukemia; 94.1% with MALME-3M melanoma; 107% in the assay on MDA-MB-231 breast. Further, the growth with RXF 393 renal is 115%; in the assay on SF-268 CNS, 115%; in the assay on SF-295 CNS it was 98.9%; with SF-539 CNS, 106%; with UACC-257 melanoma it was 108%; in the assay with M14 melanoma, 103%. For the same molecule, the growth in the assay on HCT-15 colon was 103%.
Regarding `O=C(Nc1nc(-c2ccc(Cl)cc2)cs1)c1cc(O)c(O)c(O)c1`, the growth in the assay with NCI-H226 lung was 74.9%; with NCI-H322M lung, 60.8%; in the assay on HOP-62 NSCLC it was 38.6%; in the assay with NCI-H460 lung, 10.2%; in the assay on NCI-H522 lung, -34.9% (active); in the assay with A549/ATCC NSCLC, 25.2%. The growth with 786-0 renal is 11.5%; in the assay with COLO 205 colon, 77.6%; in the assay on DU-145 prostate, 35.8%; in the assay on K-562 leukemia, 7.99% (active); in the assay with MDA-MB-231 breast, 36%; in the assay on SF-268 CNS it was 26.7%. Also, the growth is 31.2% with SF-295 CNS; 5.36% (active) in the assay on SF-539 CNS; 42.7% with UACC-257 melanoma; 23.2% with M14 melanoma; 18.8% in the assay with HCT-15 colon.
